{"source": "the OligoGym collection"}
{"target": "IPO9", "assay": "pooled miR-30 sensor sort-seq; sequence = guide strand", "details": "shRNA"}
{"sequence": "TATTGTTTCAAGATGACTGATG", "sensor-assay potency score (higher = more potent)": -0.429}
{"sequence": "TTCTAGCTGAGTGTGCACCAGA", "sensor-assay potency score (higher = more potent)": -0.519}
{"sequence": "TAATCTGTTCTTCAGCAGCCGC", "sensor-assay potency score (higher = more potent)": -1.2}
{"sequence": "TTGCTTTCCATGCTTGCTGTGA", "sensor-assay potency score (higher = more potent)": -0.476}
{"sequence": "TTTGCTTATCGATTCTCTCAAC", "sensor-assay potency score (higher = more potent)": -1.05}
{"sequence": "TTGTCATCTGCATTGATGCCAT", "sensor-assay potency score (higher = more potent)": -0.517}
{"sequence": "TTATCGATTCTCTCAACCCATT", "sensor-assay potency score (higher = more potent)": -1.16}
{"sequence": "TATAGGAGAATGTATCATCATC", "sensor-assay potency score (higher = more potent)": -0.789}
{"sequence": "TTTGTATTTCGTACTACTGTTG", "sensor-assay potency score (higher = more potent)": -0.688}
{"sequence": "TTACAGAGTGCCACAGAGCTGA", "sensor-assay potency score (higher = more potent)": -0.313}
{"sequence": "TTTTTGGCTGACTTAGAGCGGG", "sensor-assay potency score (higher = more potent)": -0.902}
{"target": "IQCF1", "assay": "pooled miR-30 sensor sort-seq; sequence = guide strand", "details": "shRNA"}
{"sequence": "ATACACTCTGTCACAATGCAAG", "sensor-assay potency score (higher = more potent)": -1.11}
{"sequence": "TAGCCTCTGCCTTTGACTCTGC", "sensor-assay potency score (higher = more potent)": -0.296}
{"sequence": "TTGTCCACTGTCTGTGTCTCAA", "sensor-assay potency score (higher = more potent)": -0.831}
{"sequence": "TTGAGCACCTGGCAATAGCGTC", "sensor-assay potency score (higher = more potent)": -1.02}
{"sequence": "TACCGTATCTTTGTCAGAGAGC", "sensor-assay potency score (higher = more potent)": -0.874}
{"sequence": "TTTCTCATTGGCATTGTCCACT", "sensor-assay potency score (higher = more potent)": -0.377}
{"sequence": "TTTGAGGGTTCCTTCGTCTTTT", "sensor-assay potency score (higher = more potent)": -0.864}
{"sequence": "TTGGCTGTGACTCTGTACTGGC", "sensor-assay potency score (higher = more potent)": -0.0836}
{"sequence": "TGGAGTTTTAGCCTCTGCCTTT", "sensor-assay potency score (higher = more potent)": -0.954}
{"sequence": "TTGATCTTGGTGGCTACCGTAT", "sensor-assay potency score (higher = more potent)": -0.916}
{"sequence": "TTCTTCAGAATCTTGGACAGTA", "sensor-assay potency score (higher = more potent)": 0.482}
{"sequence": "ATCTTTGTCAGAGAGCTTCTTT", "sensor-assay potency score (higher = more potent)": 0.163}
{"target": "IQCJ", "assay": "pooled miR-30 sensor sort-seq; sequence = guide strand", "details": "shRNA"}
{"sequence": "TAGAGAAGAATCACCTTCCTTC", "sensor-assay potency score (higher = more potent)": 0.583}
{"sequence": "TCGGAGAAGGTGTTCATGCTGA", "sensor-assay potency score (higher = more potent)": -0.401}
{"sequence": "TAGAGGATTCTGCAATCTTTTC", "sensor-assay potency score (higher = more potent)": -1.5}
{"sequence": "TTCTCTGAGGAGACAGAGGGTG", "sensor-assay potency score (higher = more potent)": -0.857}
{"sequence": "TTTTCCATCATTAACTTGTTCT", "sensor-assay potency score (higher = more potent)": -0.253}
{"sequence": "TTCCATCATTAACTTGTTCTAG", "sensor-assay potency score (higher = more potent)": -0.41}
{"sequence": "TCCATCATTAACTTGTTCTAGA", "sensor-assay potency score (higher = more potent)": -0.697}
{"sequence": "ATATTTTCCATCATTAACTTGT", "sensor-assay potency score (higher = more potent)": 0.105}
{"sequence": "TCGCTGAATGATTTTCACCTTT", "sensor-assay potency score (higher = more potent)": -0.759}
{"sequence": "TCTCTGAGGAGACAGAGGGTGG", "sensor-assay potency score (higher = more potent)": -1.51}
{"sequence": "TTGAGAGTATGTATGAACCCAG", "sensor-assay potency score (higher = more potent)": 0.0169}
{"target": "IREB2", "assay": "pooled miR-30 sensor sort-seq; sequence = guide strand", "details": "shRNA"}
{"sequence": "TAAAGTAAGAGAAACTGGCAGA", "sensor-assay potency score (higher = more potent)": -0.195}
{"sequence": "TGTCACAGCAACTCTATCCTGA", "sensor-assay potency score (higher = more potent)": 0.64}
{"sequence": "TTCGAAACAATTTCACAGCTTT", "sensor-assay potency score (higher = more potent)": 1.18}
{"sequence": "TAGTATAACATGTTCTTCCTCT", "sensor-assay potency score (higher = more potent)": 0.5}
{"sequence": "TCAACTGTAAGATCTGTCGGAC", "sensor-assay potency score (higher = more potent)": 0.203}
{"sequence": "TTTTCTTCAAAAACCACTCTTG", "sensor-assay potency score (higher = more potent)": -0.106}
